Data from PubChem BioAssay (NCI).
About 79,000 compounds went through this panel and 15% of them were active in at least one assay; those are over-represented in the sample as a whole. A number with no mark means an inactive call. Active and inactive are the calls of the source. No stated cut-off is given here; in the data, active means growth inhibition above about 70%; inactive means the rest.

Experiment: NCI Yeast Anticancer Drug Screen. Data for the CLN2oe strain (AID 163);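 further: 0% = growth of vehicle-only control cultures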
Settings: S. cerevisiae CLN2oe strain, hits give high values
Protocol: Growth inhibition of yeast strains with defined genetic alterations is measured as a screen for potential anti-cancer activity. Selected strains with alterations in DNA damage repair or cell cycle control were exposed to compounds and growth inhibition was measured relative to vehicle treated controls. The strain used in this assay is CLN2oe

Structure (SMILES) | growth inhibition (at 1.2 µM) [%] | growth inhibition (at 3.7 µM) [%] | growth inhibition (at 11.0 µM) [%] | growth inhibition (at 33.0 µM) [%] | growth inhibition (at 100.0 µM)
CNC(=O)OCc1c(COC(=O)NC)c(-c2ccc(Cl)c(Cl)c2)n2c1CCC2 | -4 | -13 | -13 | 65 | 98% (active)
O=C1C=CC(=Nc2ccc3c(c2)Cc2cc(NC(=O)C(F)(F)F)ccc2-3)O1 | -4 | 1 | 10 | 23 | 96% (active)
CC[C@@]1(O)C(=O)OCc2c1cc1n(c2=O)Cc2cc3c(N)cccc3nc2-1 | 25 | 23 | 25 | 22 | 13%
CC[n+]1ccc2c(C)c3[nH]c4ccc(O)cc4c3c(C)c2c1 | 5 | 17 | 36 | 26 | 41%
N#C/C(=C\c1cccc(OCc2ccccc2)c1)c1ccc([N+](=O)[O-])cc1 | 11 | -17 | -28 | -31 | -39%
COc1ccc(O)c(/C=N\Nc2ccccc2)c1 | -8 | -9 | -14 | -14 | 21%
O=C(O)c1ccccc1NC(=S)c1ccccc1 | 0 | 11 | 6 | 10 | 33%
Cc1ccc(S(=O)(=O)NC(=O)NC2=NC(C)(C)N(c3ccc(Cl)c(Cl)c3)C(N)=N2)cc1 | -9 | -5 | -5 | -1 | -11%
